# High-throughput results deposited in PubChem by National Center for Advancing Translational Sciences (NCATS).
# Most compounds without a hit are left out; they make up all but 19% or so of the library.
# IL1B secr inh = blocks inflammasome-driven IL-1 beta release; THP-1 LPS/ATP IL-1B secretion, AlphaLISA, 16 h; active compounds read low; activity change, % at 57.5 µM; 360,000 compounds, 4.7% hits; AID 743279; in the data active = activity change below about -50%; inconclusive = mostly about -30% to -49%
#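 Secreted IL-1B measured by AlphaLISA bead assay after 16 h compound exposure of THP-1 cells; compounds (final up to 57.5 uM) added 1 h before LPS (250 ng/mL) and ATP (1.25 mM) stimulation; lower signal means less secretion.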
# DT40 TDP1 no CPT = qHTS for Inhibitors of human tyrosyl-DNA phosphodiesterase 1 (TDP1): qHTS in cells in absence of CPT | DT40 Tdp1-/- hTDP1 cells, no CPT, ATP luminescence, 48 h | Potency, µM (titrated, usually from 46.2 µM), for inactives: top-dose activity change, negative = growth inhibition, most hits filed as inhibitors | 420,000 compounds, 15% hits | AID 686978, 2013; also: potency is read from the fitted curve at half-maximal effect; nearly all actives have a fitted effect of over 55% in size
#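 No-CPT arm: Tdp1-/-;hTDP1 DT40 cells (400/well) plus compounds, incubated ≥48 hr at 37 °C. Readout CellTiter-Glo luminescence.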
# DT40 TDP1 CPT = DT40-hTDP1 cell growth loss with CPT. chicken DT40 Tdp1-/-;hTDP1 cells + 20 nM CPT, ATP luminescence, 48 h. 420,000 compounds, 12% hits. Potency, µM (series often up to 46.2 µM), without a hit: top-dose activity change, negative = growth inhibition, most hits filed as inhibitors; also: potency is read from the fitted curve at half-maximal effect; nearly all actives have a fitted effect of over 55% in size
#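 Chicken DT40 Tdp1-/- cells complemented with human TDP1, 400 cells/well, exposed to compounds plus 20 nM camptothecin for at least 48 h at 37 C; viability read as ATP content by CellTiter-Glo luminescence.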
# ELG1 DNA repair = inhibitors of ELG1-dependent DNA repair in HEK293T cells; AID 504467; Potency, µM (top dose mostly 46.1 µM), for inactives: at the highest dose activity change, negative = inhibition, usual class: inhibitors; HEK293T ELG1-luciferase reporter, luminescence, 16 h; DNA damage induced by 5-fluorouridine; 330,000 compounds, 2.3% hits; also: potency is read from the fitted curve at half-maximal effect; nearly all actives have a fitted effect of over 55% in size
#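 Reporter activity after DNA damage by 5-fluorouridine is monitored. Compound-treated cells incubate 16 hr at 37 °C, then ONE-Glo is added for 30 min before luminescence reading.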
# HT1080 IDH1KD tx = toxicity to HT-1080 IDH1 knockdown cells (counter line). Potency, µM (titrated, usually from 46.1 µM), for inactives: at the top dose activity, negative = toxicity, usual class: cytotoxic. 360,000 compounds, 2% hits. HT-1080 IDH1 knockdown viability, ATP luminescence, 48 h;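 also: potency is read from the fitted curve at half-maximal effect; 0% = DMSO wells and -100% = cell-free medium wells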
#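 Luminescent ATP read-out (CellTiter-Glo, 10 min at room temperature) after 48 h compound exposure at 37 °C gave viability of IDH1-knockdown HT-1080 cells. Activity was normalised to DMSO and cell-free wells, then fitted as concentration-response curves.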
# HT1080NT lethal = kills 2HG-producing HT-1080-NT fibrosarcoma cells | HT-1080-NT fibrosarcoma viability, CellTiter-Glo ATP luminescence, 48 h | Potency, µM (series often up to 46.1 µM), without a hit: at the top dose activity, negative = less viability, hits mostly cytotoxic | 360,000 compounds, 1.6% hits;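 also: NT is the 2HG producing partner of a matched IDH1 knockdown line; potency is read from the fitted curve at half-maximal effect; 0% = DMSO-treated cells and -100% = media-only wells without cells; nearly all actives have a fitted effect of over 55% in size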
#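 Toxicity toward the 2HG-producing NT line was scored as %Activity, normalised to DMSO and no-cell wells, from CellTiter-Glo luminescence after 48 hours' treatment.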
# Starred values were filed as active, the others as inactive; i = inactive; u = inconclusive; x = no result shown; [ ] = remark or other dose. Unless noted, calls follow the shape of the dose curve; as a rule, active = well fitted curve in the direction sought with a large enough effect; inconclusive = small, poorly fitted or top-dose-only effect, or another doubt; inactive = no such curve, though single readings can be large; an effect the other way counts as inactive or inconclusive. Unless noted, % is scaled to controls: 0 for no effect and ±100 for the full control effect.
SMILES,IL1B secr inh,DT40 TDP1 no CPT,DT40 TDP1 CPT,ELG1 DNA repair,HT1080 IDH1KD tx,HT1080NT lethal
COc1ccc(N2CCN(C(=O)CSc3nc4[nH]ncc4c(=O)n3-c3ccc(Br)cc3)CC2)cc1,-24,u,u,u,-26%,-27%
CCc1c(-c2ccc(Br)cc2)ncn1Cc1cccc(-c2ccccc2)c1,-62*,5.2µM*,7.3µM*,x,u,u
C[C@@H]1CN([C@@H](C)CO)C(=O)c2cc(N(C)C)ccc2O[C@@H]1CN(C)S(C)(=O)=O,2,5%,3%,u,9%,19%
CCn1c(=O)cc(OCC(=O)Nc2cc(OC)c(OC)c(OC)c2)c2ccccc21,x,u,15µM*,x,x,x
O=C(Cc1csc(NC(=O)Nc2cccc(Cl)c2)n1)NCc1ccccn1,-6,2.6µM*,2.1µM*,19%,-11%,0%
Cc1ccc2c(c1)CCC2=O,x,u,12%,x,x,x
CC1Cc2cc(S(=O)(=O)NCc3ccccc3)ccc2N1C(=O)C1CCC1 (stereo not drawn),1,7.3µM*,21µM*,-17%,0%,-4%
O=C1OCCC1Sc1nnc2c(n1)[nH]c1ccccc12 (stereo not drawn),x,-3%,12%,x,8%,2%
O=c1n(Cc2ccccc2)nc2n1-c1cc(Cl)ccc1OC2,x,-23%,-5%,x,x,x
CCN1C(=O)[C@H]2[C@@H](c3ccc(-c4ccccc4)cc3)N3CCCC[C@@]3(C(=O)OC)[C@H]2C1=O,-6,18µM*,u,-14%,-22%,-21%
Cc1ccc(C(=O)c2cn(CC(=O)Nc3ccc(C)cc3Cl)c3nc(C)ccc3c2=O)cc1,x,23µM*,10µM*,x,x,x
O=C(COc1ccc(Cl)cc1Cl)NC(=O)N1CCCCC1,0,-13%,9%,u,8%,0%
Cc1[nH]c2ccccc2c1C(=O)COC(=O)C1CC(O)CN1S(=O)(=O)c1ccc(Cl)cc1 (stereo not drawn),-76*,u,u,-20%,u,-27%
Nc1ccccc1C(=O)NNC1=C(C(=O)C(F)(F)F)CCC1,6,4.1µM*,4.1µM*,u,u,-21%
COc1ccc2c(c1)[nH]c1c(=O)n(/N=C/C3C(C)C=C(C)CC3C)c(=O)[nH]c12 (stereo not drawn),6,u,u,u,0%,-22%
O=C(C=Cc1ccccc1)c1c[nH]c2ccccc2c1=O,-98*,6.5µM*,6.5µM*,x,u,8.2µM*
O=C(C1=C[C@H](c2csc3ccccc23)C[C@H](OCCCCO)O1)N1CCN(Cc2ccc3c(c2)OCO3)CC1,-54*,u,u,u,u,-29%
CCCCN(CC)CCCNC(=O)c1cc2c(-c3ccc(OC)c(OC)c3)nn(C)c2s1,-70*,u,u,23%,u,u
Cc1oc(-c2ccccc2NC(=O)C2CCC2)nc1CNC(=O)c1ccc(C#CC(C)(C)O)cc1,x,-9%,-7%[9.04 µM],x,x,x
CC(=O)N/C(=C\c1ccccc1)C(=O)NCC(=O)O,18,5%,3%,13%,7%,-1%
CC1(C(=O)NCc2ccc(C(F)(F)F)cc2)CCN1Cc1c(F)cccc1F (stereo not drawn),4,u,16µM*,x,0%,-5%
Cc1ccc(S(=O)(=O)NCCc2nnc3ccc(SCC(=O)Nc4ccc(OC(F)(F)F)cc4)nn23)cc1,x,-25%,u,x,x,x
CCCCN1CC(c2nc3ccccc3n2CCCCOc2cc(C)ccc2C)CC1=O (stereo not drawn),x,8.2µM*,16µM*,x,x,x
COc1ccc2[nH]c3c(=O)n(/N=C/[C@H]4C(C)C=C(C)CC4C)c(=O)[nH]c3c2c1 (stereo partly drawn),-58*,16µM*,18µM*,u,u,u
CN(C)c1ncc2nc(-c3cc(F)cc(F)c3)c(=O)n(Cc3ccc(F)cc3)c2n1,x,0%,-125%,x,x,x
SMILES,IL1B secr inh,DT40 TDP1 no CPT,DT40 TDP1 CPT,ELG1 DNA repair,HT1080 IDH1KD tx,HT1080NT lethal
CCCCCn1c(CN2CCN(c3ccc(OC)cc3)CC2)nc2c1c(=O)[nH]c(=O)n2C,x,23µM*,u,x,x,x
COc1cccc(C(=O)NN=C2CCCC2)c1,5,16%,-3%,-2%,-12%,-4%
CCn1c(=O)c(C(=O)NCc2ccc(Cl)cc2)c(O)c2ccccc21,20,u,21µM*,-1%,8%,2%
Cc1nn(-c2cc(N3CCCCCC3)ccc2[N+](=O)[O-])c(=O)c2ccccc12,-3,-28%,-28%,-4%,11%,0%
O=C(NCc1cccnc1)C1CCN(Cc2cc3ccccc3n2Cc2cccc(Cl)c2)CC1,x,18µM*,u,x,x,x
COC(=O)C[C@H]1CC[C@H](NC(=O)Nc2ccccc2OC)[C@@H](CO)O1,-10,-8%,-3%,x,9%,22%
Cc1ccc(C(=O)Nc2ccc(Nc3ccccc3)cc2)cc1Br,x,4.1µM*,6.5µM*,x,-26%,-15%
CCCCc1nc2ccccc2c(N)c1CCC (tested in a mixture with another compound),-97*,18µM*,u,u,u,u
O=C(COC(=O)c1ccccn1)Nc1nc(-c2cccc([N+](=O)[O-])c2)cs1,-30,18µM*,u,18%,7%,-2%
CCCCN(CC)CCCNC(=O)C1CCCN(c2ncnc3c2nc2n3CCCCC2)C1 (stereo not drawn),x,4%,-14%,x,x,x
CCCc1nnc(NC(=O)CCC(=O)N2CCN(S(=O)(=O)c3ccc(C)cc3)CC2)s1,14,-26%,-8%,0%,-3%,0%
Cc1c(C(=O)NCc2ccccn2)oc2ccc(S(=O)(=O)N3CCOCC3)cc12,32,-16%,-22%,u,0%,-11%
COc1cc(C(=O)N2CCN(S(=O)(=O)c3cccc(F)c3)CC2)ccc1OCC(=O)N1CCOCC1,-2,-3%,-10%,0%,-1%,0%
Cc1ccc(-c2cc(NC=O)c3ncc(-c4cccc(C(=O)N(C)C)c4)n3c2)cc1,-14,u,u,x,u,u
CC1=C(C(=O)Nc2ccc(C(=O)NCCCN3CCCCC3)cc2)SCCO1,22,3%,-3%,25%,4%,7%
Cc1ccc(NC(=O)Cn2c(=O)n(CC(=O)NCCc3ccccc3)c(=O)c3ccccc32)cc1C,x,3.3µM*,u,x,x,x
CC(C)NC(=O)C1(C)CCN1Cc1cccc(C#N)c1 (stereo not drawn),1,-18%,1%,x,9%,22%
CCCOc1cccc(C2c3c(oc4ccc(F)cc4c3=O)C(=O)N2CCCN2CCOCC2)c1 (stereo not drawn),x,2%,-3%,x,x,x
